Data on 51 molecules can be found in PubChem BioAssay AID624296 (National Center for Advancing Translational Sciences (NCATS), 2012).

Each structure is given as a SMILES string. Among all 350,000 compounds or so, about 9,900 (2.8%) were called active. Not shown: some 15% with an inconclusive outcome. This is one part of a sample in which actives are shown more often than they occur. Values without a mark were called inactive. The call rests on the fitted dose curve; in most records, active means well fitted activation curve with a large enough effect; inconclusive means small, poorly fitted or top-dose-only effect; inactive means no such curve, though single readings can be large or run the other way.
Potency means the concentration at half of the fitted maximal effect.

This assay can be described thus: A quantitative high throughput screen for small molecules that induce DNA re-replication in MCF 10a normal breast cells. Further: nearly all actives have a fitted effect of over 50% in size. On activity, positive = re-replication: % of control where 0% means no effect. The following applies: MCF 10A DNA re-replication, Hoechst nuclear intensity, 48 h; series mostly up to 46.1 µM; activity, positive = re-replication: at the top concentration.
As for `C=CC[C@@H](CC(=O)N[C@H](CO)Cc1ccccc1)C(=O)N[C@@H](COC(=O)[C@@H](CC=C)Cc1ccc(F)cc1)Cc1c[nH]c2ccccc12`, the “activity, positive = re-replication” value is 3.99%. For `O=C(Nc1c[nH]c(=O)[nH]c1=O)OCc1ccccc1`, the “activity, positive = re-replication” value was -0.888%. The same measure, in the same setting: with `CC1CN(C(=O)c2cc(COc3c(F)cccc3F)on2)CCN1C` (stereo unspecified) the figure was -5.24%; with `Cc1ccn2c(=O)c(NC(=O)c3cccc4ccccc34)c(C)nc2c1`, 3.52%. In the case of `COc1ccc(/C=C/C(=O)OCC(=O)Nc2cccc(Oc3ccccc3)c2)c(OC)c1`, the “activity, positive = re-replication” value was -5.63%.

On to `C/C(=N\NC(=O)c1cc(-c2ccc(O)cc2)nc2ccccc12)c1cccnc1`, for which the “activity, positive = re-replication” value is 4.37%. Consider `N#Cc1c(-c2ccccc2)c(-c2ccccc2)n[nH]c1=O`, for which the Potency is 2.59 µM (active). For the molecule `COc1ccc(-c2sc3ccc(OC)cc3c2C#Cc2ccccn2)cc1`, the Potency is 18.4 µM (active). With `Cc1cc(C)nc(S/C=C/C(=O)c2ccccc2)n1`, the Potency is 1.3 µM (active). As to `COc1ccc(CCNC(=O)COC(=O)c2cc(=O)c3ccccc3o2)cc1`, the “activity, positive = re-replication” value is -1.05%.

For the molecule `C=CCn1c(SCc2c(C)noc2C)nc2sc3c(c2c1=O)CCC(C)C3` (stereo unspecified), the Potency is 3.66 µM (active). Consider `COc1cc2c(cc1OC)C1C(=O)c3cc(OS(C)(=O)=O)c(OC)cc3C1N(C)C2=O` (stereo unspecified), for which the “activity, positive = re-replication” value is 11.8%. Still for that read-out and setting: with `NC(=O)C1(N2CCCC2)CCN(Cc2ccccc2)CC1` the figure was 0.0869%; with `Cc1ccc(C)c(C(=O)COC(=O)Cn2[nH]c(=O)c3ccccc3c2=O)c1`, 5.4%. In the case of `COc1cc(Cl)ccc1OCc1cc(C(=O)N2CC[C@@H]3CCCC[C@H]3C2)no1`, the Potency is 16.4 µM (active).

For `O=C(COc1ccccc1)NCCc1nc2ccccc2[nH]1`, the “activity, positive = re-replication” value is 2.97%. For the molecule `NN=C(NN=Cc1ccccc1)c1ccccc1`, the “activity, positive = re-replication” value is 18.1%. Regarding `Cn1nc(C(=O)OCC(=O)N(Cc2ccccc2)C(C)(C)C)c2ccccc2c1=O`, the “activity, positive = re-replication” value is 6%. Same read-out and setting: with `Cc1nnc2n1N=C(c1ccccc1)CS2` the figure was 1.39%; with `CC1CCc2[nH]c3ccc(C(=O)N(C)CC(=O)Nc4cccc(F)c4)cc3c2C1` (stereo unspecified), 19.4%. As to `COc1cc(NS(=O)(=O)c2ccc3ccccc3c2)c2ncccc2c1`, the Potency is 5.17 µM (active).

Take `O=C1/C(=C/c2ccc3c(c2)OCO3)CCC/C1=C\c1ccc2c(c1)OCO2`: the Potency is 14.6 µM (active).

For `C=CC1=C(C(=O)O)N2C(=O)[C@@H](NC(=O)/C(=N\OCC(=O)O)c3csc(N)n3)[C@H]2SC1`, the “activity, positive = re-replication” value was 0.954%. Still for that read-out and setting: with `COc1ccc(-c2csc(N3CCN(Cc4ccc5c(c4)OCO5)CC3)n2)cc1` the figure was 0.265%.

As for `COc1cc(OC)c(C(=O)Nc2ccccc2-c2ccccc2)cc1OC`, the Potency is 18.4 µM (active). For `COc1ccc(/C=C/C(=O)Nc2ccc(C)cc2)cc1S(=O)(=O)N1CCOCC1`, the “activity, positive = re-replication” value was -4.4%.

Regarding `COc1cccc(C(=O)Nc2ccc(NC(=O)c3ccco3)cn2)c1`, the “activity, positive = re-replication” value is 2.33%. As for `COc1ccccc1-c1nnc(-c2ccc(F)cc2)o1`, the “activity, positive = re-replication” value was 1.49%.

`CCOc1cc(N2CCOCC2)c(OCC)cc1NC(=O)COc1cccc(Cl)c1`: the “activity, positive = re-replication” value was 1.23%. Same read-out and setting: with `Cc1ccccc1SCC(=O)OCC(=O)N1CC(=O)Nc2ccccc21` the figure was -1.01%; with `CCOC(=O)/C(C#N)=C/c1cn(CCC(=O)O)nc1-c1ccc(Br)cc1`, 18%. As for `COc1cccc(CC(=O)Nc2ccc(-c3csc(C)n3)cc2)c1`, the Potency is 9.2 µM (active). In the case of `Cc1ccc(COC(=O)CN2C(=O)NC3(CCCC3)C2=O)cc1`, the “activity, positive = re-replication” value is 0.31%. The same measure, in the same setting: with `Cc1cccc(Nc2nnc(SCC(=O)c3c(N)n(C4CC4)c(=O)[nH]c3=O)s2)c1C` the figure was 3.57%. Same read-out and setting: with `O=C(CP(=O)(c1ccccc1)c1ccccc1)N1CCOCC1` the figure was -20.5%; with `O=C1c2ccccc2C(=O)C1C(=O)C1CC1`, 12%; with `CCN1C[C@@H]2[C@@H]3C(=O)N(Cc4ccccc4)C(=O)[C@@H]3[C@](C)(C1=O)N2C(=O)c1ccc(C(C)(C)C)cc1`, -21.6%. Still for that read-out and setting: with `Cc1ccsc1C(=O)N/N=C/c1ccc([N+](=O)[O-])cc1` the figure was -0.593%; with `CSc1ncccc1C(=O)NCC(c1ccco1)N1CCCCC1` (stereo unspecified), -0.472%.

`CN(c1ccccc1)S(=O)(=O)c1cc(C(=O)OCC(=O)N2CCN(C(=O)c3ccco3)CC2)ccc1Cl`: the “activity, positive = re-replication” value is 1.62%. The same measure, in the same setting: with `CC(=O)Nc1ccc(C(=O)Nc2cc(S(=O)(=O)N3CCOCC3)ccc2N2CCOCC2)cc1` the figure was -7.14%; with `COc1cc(CC(=O)Nc2nc(-c3ccc(F)c(F)c3)cs2)cc(OC)c1OC`, 0.443%. For the molecule `Cc1ccc(NC(=O)C(C)OC(=O)C2CC3CCCC(C2)C3=O)cc1S(=O)(=O)N1CCOCC1` (stereo unspecified), the “activity, positive = re-replication” value is 4.48%.

In the case of `O=C(O)/C=C/c1cn(Cc2ccccc2)nc1-c1cccs1`, the “activity, positive = re-replication” value was -1.37%. Still for that read-out and setting: with `O=C(Cc1nn[nH]n1)NCCC1=CCCCC1` the figure was 0.509%. The same measure, in the same setting: with `Cn1c(N)c(C(=O)COC(=O)COc2ccc(Cl)cc2)c(=O)n(C)c1=O` the figure was -4.1%; with `Cn1cccc1C(=O)OCC(=O)NCCc1ccccc1`, -4.88%; with `CCCCNC1(C#N)CCN(Cc2ccccc2)CC1`, -3.09%. For `O=C(N/N=C/c1ccc([N+](=O)[O-])o1)c1cccc(S(=O)(=O)N2CCOCC2)c1`, the “activity, positive = re-replication” value is -0.655%.

For the molecule `O=C1CCCc2c1nc(-c1cccc(Cl)c1)n2O`, the Potency was 1.46 µM (active). Turning to `Cc1nnc(NC(=O)c2ccc3nccnc3c2)s1`, the “activity, positive = re-replication” value is -2.69%.
